Active and inactive are the calls of the source. Where a call stands in place of a potency, no number is given. Calls come from the whole dose curve; as a rule, active = well fitted curve in the direction sought with a large enough effect in the signal ratio in the repeat runs (not every such curve was filed as active); inconclusive = weak or mixed curves, or effect the other way; inactive = no such curve, though single readings can be large or run the other way; the % refers to the signal ratio.
Potency is the fitted concentration of half-maximal effect.

Chain of Estrogen receptor (Homo sapiens) (P03372 whole entry, looked up): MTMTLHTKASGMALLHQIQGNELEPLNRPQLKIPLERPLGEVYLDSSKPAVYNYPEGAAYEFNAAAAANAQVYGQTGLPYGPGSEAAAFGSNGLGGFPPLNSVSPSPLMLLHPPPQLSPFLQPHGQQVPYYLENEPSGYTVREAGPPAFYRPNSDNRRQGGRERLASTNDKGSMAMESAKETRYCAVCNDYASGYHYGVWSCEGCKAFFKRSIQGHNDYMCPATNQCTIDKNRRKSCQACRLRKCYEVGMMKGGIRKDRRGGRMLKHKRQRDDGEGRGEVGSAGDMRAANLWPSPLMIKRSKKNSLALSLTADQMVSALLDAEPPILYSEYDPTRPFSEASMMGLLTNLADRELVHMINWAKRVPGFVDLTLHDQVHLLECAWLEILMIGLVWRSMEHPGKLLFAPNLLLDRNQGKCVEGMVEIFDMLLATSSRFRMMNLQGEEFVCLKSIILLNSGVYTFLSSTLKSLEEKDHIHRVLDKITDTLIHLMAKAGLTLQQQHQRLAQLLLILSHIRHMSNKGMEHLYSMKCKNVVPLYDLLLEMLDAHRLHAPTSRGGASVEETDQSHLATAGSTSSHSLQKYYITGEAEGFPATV

The assay deals with Estrogen receptor (Homo sapiens) (UniProt P03372). The assay can be described thus: qHTS assay to identify small molecule antagonists of the estrogen receptor alpha (ER-alpha) signaling pathway (AID 743069). The following applies: HEK293 ER-alpha-UAS-bla, beta-lactamase ratio, antagonist mode; series mostly up to 69.4 µM. The text has this:
National Center for Advancing Translational Sciences [NCATS]
NIH Chemical Genomics Center [NCGC]
U.S. Environmental Protection Agency [EPA]
National Institutes of Environmental Health Sciences [NIEHS]
National Toxicology Program [NTP]
U.S. Food and Drug Administration [FDA]
Estrogen receptor (ER), a nuclear hormone receptor, plays an important role in development, metabolic homeostasis and reproduction. Two subtypes of ER, ER-alpha and ER-beta have similar expression patterns with some uniqueness in both types. Endocrine disrupting chemicals (EDCs) and their interactions with steroid hormone receptors like ER causes disruption of normal endocrine function. To identify the compounds that inhibit ER signaling, an ER-alpha-UAS-bla GripTiteTM cell line (Invitrogen, Carlsbad, CA, USA) containing a beta-lactamase reporter gene under the control of an Upstream Activator Sequence (UAS) stably integrated into HEK293 cells was used to screen the Tox21 10K compound library.
Tox21 Assay Protocol Summary:
ER-alpha-bla cells were cultured in assay medium containing 2% charcoal stripped FBS overnight in the culture flasks before the assay was performed. The cells were dispensed at 5,000 cells/5 uL of assay medium per well into black wall/clear-bottom 1536-well plates using a Multidrop Combi (ThermoFisher Scientific, Waltham, MA) dispenser. After the assay plates were incubated at a 37C and 5% CO2 for 4 hr, 23 nL of compounds dissolved in DMSO, positive controls or DMSO only was transferred to the assay plate by a Pintool station (Kalypsys, San Diego, CA), followed by addition of 1 uL of 17beta-estradiol in assay medium using a Flying Reagent Dispenser (Aurora Discovery, San Diego, CA). The plates were incubated at 37C and 5% CO2 for 18 hr. Then 1 uL of LiveBLAzerTM B/G FRET substrate was added using a Flying Reagent Dispenser, the plates were incubated at room temperature for 2 hours, and fluorescence intensity was measured by an Envision plate reader (PerkinElmer, Shelton, CT).
For orientation: In qHTS, concentration-response curves come from the screen itself.
As for `Cc1cscn1`, the Potency entry was “inactive”.

`CCCCC(CC)COP(=O)(O)O` (stereo not given): the Potency is 39.6 µM [inconclusive] (active).

`COc1cc(C(=O)NCCCCCC(=O)O)cc(OC)c1OC`: the Potency entry is “inactive”.

On to `O=C(O)CCCCCCCCCCCBr`, for which the Potency result was “inactive”.

Turning to `CCC(C)COC(C)=O` (stereo not given), the Potency result was “inactive”.

Take `O=C1c2ccccc2C(=O)C1c1ccc(Br)cc1`: the Potency result is “inactive”.

As for `C[C@@H](O)[C@H]1C(=O)N2C(C(=O)O)=C([C@H]3CCCO3)S[C@H]12`, the Potency result was “inactive”.

Consider `C=C1C[C@@]23CC[C@H]4[C@@](C)(CCC[C@@]4(C)C(=O)O[C@@H]4O[C@H](CO)[C@@H](O)[C@H](O)[C@H]4O)[C@@H]2CC[C@]1(O[C@@H]1O[C@H](CO)[C@@H](O)[C@H](O[C@@H]2O[C@H](CO)[C@@H](O)[C@H](O)[C@H]2O)[C@H]1O[C@@H]1O[C@H](CO)[C@@H](O)[C@H](O)[C@H]1O)C3`, for which the Potency entry was “inactive”.

On to `O=C(OC(=O)c1ccccc1)c1ccccc1`, for which the Potency entry was “inactive”.

Take `CCOC(=O)/C=C/C(=O)OCC`: the Potency result was “inactive”.

As for `Cc1ccco1`, the Potency result is “inactive”.

For the molecule `COC(=O)CS`, the Potency result is “inactive”.

On to `NCCNCCO`, for which the Potency entry is “inactive”.

Consider `O=C1c2ccccc2C(=O)c2c(O)c(O)cc(O)c21`, for which the Potency entry was “inactive”.

On to `CCc1ccccc1`, for which the Potency result is “inactive”.

With `CC(=O)Nc1cc(S(=O)(=O)O)cc2cc(S(=O)(=O)O)c(N=Nc3ccccc3)c(O)c12`, the Potency result is “inactive”.

Consider `Brc1cc2ccccc2c2ccccc12`, for which the Potency entry is “inactive”.

Turning to `CCCCCCC(C)(C)C(=O)O`, the Potency entry was “inactive”.

Regarding `COc1ncnc(NS(=O)(=O)c2ccc(N)cc2)c1OC`, the Potency result was “inactive”.

`CCOC(=O)c1ccccc1C(=C1C=C(Br)C(=O)C(Br)=C1)c1cc(Br)c(O)c(Br)c1`: the Potency is 5.8 µM [inconclusive] (active).

`CO[C@]1(NC(=O)CSC(F)F)C(=O)N2C(C(=O)O)=C(CSc3nnnn3CCO)CO[C@H]21`: the Potency entry was “inactive”.

In the case of `CC(C)=CC(=O)C=C(C)C`, the Potency entry was “inactive”.

In the case of `C/C=C\C/C=C/CCCCCCCCOC(C)=O`, the Potency result is “inactive”.

On to `O=C1c2ccccc2C(=O)C1(O)O`, for which the Potency result is “inactive”.

Regarding `CCCC(=O)C(=O)O`, the Potency entry is “inactive”.

`CCC(C)COC(=O)CC(C)C` (stereo not given): the Potency entry is “inactive”.

`N#CCc1ccc(Cl)cc1Cl`: the Potency result is “inactive”.

`Cc1ccccc1S`: the Potency result is “inactive”.

Regarding `O=C1NC(=O)c2cc([N+](=O)[O-])ccc21`, the Potency result is “inactive”.

Take `O=[N+]([O-])c1cc(C2CCCCC2)c(O)c([N+](=O)[O-])c1`: the Potency is 6.15 µM [inconclusive] (active).

As for `C=C(C)CCCC(C)CCO` (stereo not given), the Potency result is “inactive”.

Take `CC(C)(C)C(=O)C(=O)O`: the Potency result is “inactive”.

Turning to `C=C1CCC2CC1C2(C)C` (stereo not given), the Potency entry was “inactive”.

Turning to `C=C(C)[C@@H]1CCC2=CCC[C@@H](C)[C@]2(C)C1`, the Potency result is “inactive”.

Regarding `FC(F)(F)c1ccccc1Cl`, the Potency entry was “inactive”.

As to `C/C=C/C=C/C=O`, the Potency entry is “inactive”.

As for `O=C(Cn1ccnc1[N+](=O)[O-])NCCO`, the Potency result is “inactive”.

Consider `Nc1ccc(N=Nc2ccccc2)c(N)c1`, for which the Potency entry was “inactive”.

As for `Cc1cc(C)cc(N)c1`, the Potency entry is “inactive”.

Turning to `C=C1c2cccc(O)c2C(O)=C2C(=O)[C@]3(O)C(O)=C(C(N)=O)C(=O)[C@@H](N(C)C)[C@@H]3[C@@H](O)[C@H]12`, the Potency result was “inactive”.

The record behind these values is PubChem BioAssay (Tox21).
